Among the data in PubChem BioAssay are z-score values, retold here.

The source made the active and inactive calls.

Assay [1] in a line: A549 cell viability effects, profiling panel, calcein-AM fluorescence, 48 h, basal (AID 1162). Particulars: higher = more signal.
The nature of assay [2]: adipocyte viability effects, profiling panel, cell-based, 3T3-L1 adipocytes, calcein-AM fluorescence, 48 h, basal (AID 1163). The conditions noted are these: 3T3-L1 adipocytes viability, higher = more signal.
Assay [3] can be described thus: HepG2 cell viability effects, profiling panel, calcein-AM fluorescence, 48 h, basal (AID 1164). The conditions noted are these: higher = more signal.
Assay [4] is described as follows: MM1S cell viability effects, profiling panel, calcein-AM fluorescence, 48 h, basal (AID 1165).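 Note: viability of MM1S multiple myeloma cells under basal unstimulated conditions.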 The conditions noted are these: higher = more signal.
The nature of assay [5]: basal RPMI8226 viability, no added stimulus, profiling panel, cell-based, calcein-AM fluorescence, 48 h, PK04 Diversity Set (AID 1166).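 Note: cells grown under basal conditions without added stimulus.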 Particulars: RPMI8226 myeloma viability, higher = more signal.
A short description of assay [6]: basal HepG2 mitochondrial membrane potential changes, profiling panel, cell-based, JC-1 fluorescence, 24 h, 100 nL compound (AID 1167). The conditions noted are these: higher = more signal.
Assay [7] is described as follows: basal 3T3-L1 adipocyte mitochondrial potential changes, profiling panel, cell-based, JC-1 fluorescence, 3T3-L1 adipocytes, 24 h, 100 nL compound (AID 1168). The conditions noted are these: JC-1 mitochondrial fluorescence, higher = more signal, called active from +8 up or from −8 down.
A short description of assay [8]: basal RPMI8226 mitochondrial membrane potential changes, profiling panel, cell-based, JC-1 fluorescence, 24 h, 100 nL compound (AID 1169). The conditions noted are these: RPMI8226 myeloma, JC-1 mitochondrial potential fluorescence, higher = more signal.
A short description of assay [9]: basal MM1S mitochondrial membrane potential changes, profiling panel, cell-based, JC-1 fluorescence, 24 h, 100 nL compound (AID 1170). The conditions noted are these: higher = more signal.
Assay [10] in a line: A549 lung cancer cell viability effects, profiling panel, resazurin fluorescence, 24 h, PK04 Diversity Set (AID 1171). Particulars: higher = more signal, called active from +8 up or from −8 down.
Note: test concentration not given here.

`CCOC(=O)[C@H](CC(C)C)NC(=O)CCC1CC(OC(=O)NCc2ccc3c(c2)OCO3)CC2(CCCC(COC(=O)NCCOC)O2)O1` (stereo not given in full): the z-score in [1] is 0.0414; in assay [2] it was -0.453; in assay [3] it was -0.0998; in [4], -0.418; in [5], 0.457; in assay [6], 0.11. For the same molecule, the z-score was 0.65 (inactive) in [7], 0.413 in [8], -0.359 in [9] and 0.689 (inactive) in assay [10].
Regarding `COc1ccc(O[C@H]2C=C[C@@H](c3ccccc3)O[C@@H]2CON=C2c3cc(OC)ccc3O[C@H](c3cccc(OC)c3)[C@H]2O)cc1`, the z-score is 0.344 in [1]; -1.17 in assay [2]; 0.189 in assay [3]; -0.0952 in assay [4]; -1.04 in [5]; 0.422 in [6]. The z-score in assay [7] is -2.37 (inactive); in [8], -0.326; in assay [9] it was -0.0381; in assay [10], -0.142 (inactive).
Regarding `CO[C@H]1C[C@@H]2C[C@H](O)CC(CC(=O)O[C@@H](C=CCC(C)C)C[C@@H]3CC[C@H](C)[C@@H](C1)O3)O2`, the z-score was 0.366 in assay [1]; 0.128 in assay [2]; 0.341 in assay [3]; 0.283 in assay [4]; 0.624 in assay [5]; -0.427 in assay [6]. Besides, the z-score in [7] was -0.975 (inactive); in [8], 0.392; in assay [9] it was -0.49; in assay [10] it was -0.0031 (inactive).
As for `CON=C(C)CCN1CCCc2nc(C)c(C)cc21`, the z-score in assay [1] is 0.604; in [2], 0.542; in [3] it was 0.926; in [4], -1.56; in [5], -0.0679; in [6], 0.791. In addition, the z-score was -0.195 (inactive) in assay [7], 0.538 in assay [8], 0.11 in assay [9] and 0.161 (inactive) in assay [10].
Take `COC(=O)C(C(=O)OC)C1CCCC(=O)C1` (stereo not given): the z-score in [1] is 0.219; in assay [2], 0.585; in assay [3] it was -0.526; in [4], -0.68; in [5], -1.34; in [6], -0.108. For the same molecule, the z-score in [7] was -0.078 (inactive); in assay [8], 0.753; in [9], 1.15; in [10], -1.14 (inactive).
On to `CC(CCN1CCCc2nc(C)c(C)cc21)=NOC[C@@H](O)COCc1ccco1`, for which the z-score in [1] was 0.604; in assay [2], 0.827; in assay [3] it was -0.496; in assay [4], -1.31; in assay [5] it was -0.441; in [6] it was -1.46. The z-score in assay [7] is -0.126 (inactive); in [8], 0.0583; in assay [9], -0.0723; in [10] it was 0.287 (inactive).
Consider `C[C@]12CCC3c4ccc(OCC5CO5)cc4CCC3C1CC[C@@H]2O` (stereo not given in full), for which the z-score was 0.45 in assay [1]; 0.277 in assay [2]; 0.266 in assay [3]; -2.59 in [4]; -1.06 in assay [5]; 1.15 in assay [6]. The z-score in assay [7] is 0.121 (inactive); in [8] it was 0.0313; in assay [9], -0.046; in assay [10], 2.25 (inactive).
With `COC(=O)[C@@H]1CC[C@H](C)[C@@H](c2ccc(Br)cc2)N1C(=O)C(F)(F)F`, the z-score in assay [1] was -0.0701; in assay [2] it was -0.0882; in assay [3] it was -0.434; in assay [4], -1.24; in [5], 0.468; in assay [6], 0.399. Further, the z-score was 0.0984 (inactive) in assay [7], 0.508 in assay [8], 0.554 in [9] and 0.839 (inactive) in assay [10].
Take `CCOC(=O)[C@H](Cc1ccccc1)NC(=O)CCC1CC(OC(=O)NCc2cccc3ccccc23)CC2(CCCC(COC(=O)NCC3CCCCC3)O2)O1` (stereo not given in full): the z-score in assay [1] was 0.391; in assay [2], 0.146; in [3] it was -0.574; in assay [4], -0.0497; in assay [5], -0.68; in [6], -0.00703. The z-score in [7] is -0.00973 (inactive); in assay [8], -0.198; in [9], -0.296; in assay [10] it was 0.684 (inactive).
Consider `O=C1[C@H]2[C@H]3[C@H](O)[C@H](O)CC(=NOC[C@@H](O)COCc4ccco4)[C@@H]3CC[C@H]2C(=O)N1Cc1ccccc1`, for which the z-score in [1] was -0.355; in [2], -0.886; in assay [3], -0.297; in assay [4], 0.727; in [5], 0.693; in assay [6] it was -0.083. For the same molecule, the z-score was -0.278 (inactive) in [7], -0.271 in assay [8], -0.782 in assay [9] and 1.06 (inactive) in [10].
Consider `C#CCCCON=C1C[C@@H](O)[C@@H](O)[C@@H]2[C@@H]3C(=O)N(CC)C(=O)[C@@H]3CC[C@H]12`, for which the z-score in assay [1] is -0.662; in assay [2], -0.751; in [3], 0.0801; in assay [4] it was 0.489; in assay [5] it was 0.516; in assay [6], -0.58. Besides, the z-score is -0.625 (inactive) in assay [7], -0.569 in [8], -0.533 in assay [9] and -0.479 (inactive) in assay [10].
With `O=C1C2=CC[C@H]3C(=O)N(C4CCCCC4)C(=O)[C@H]3[C@H]2[C@H](O)[C@@H]2O[C@H]12`, the z-score in assay [1] is -3.85; in [2] it was 1.13; in assay [3], -4.38; in [4], -3.05; in assay [5], -3.91; in [6] it was 0.771. Also, the z-score in assay [7] is 2.71 (inactive); in [8], -1.02; in assay [9], -2.83; in assay [10] it was -2.67 (inactive).
For the molecule `COc1cccc([C@H]2Oc3ccc(OC)cc3C(=NOCC[C@@H]3C=C[C@H](OC(C)=O)[C@@H](COC(C)=O)O3)[C@@H]2O)c1`, the z-score was -0.34 in assay [1]; -0.542 in assay [2]; -0.744 in [3]; 0.445 in [4]; -1.19 in [5]; -1.28 in assay [6]. Besides, the z-score was -1.16 (inactive) in [7], -0.209 in assay [8], -1.04 in [9] and -0.945 (inactive) in assay [10].
`CO[C@H]1COC(=O)CCC[C@H](C)[C@H](OC)COC(=O)CC=C[C@@H]1C`: the z-score in assay [1] is 1.11; in [2], -0.14; in assay [3], 0.481; in assay [4], -0.469; in assay [5], -0.351; in [6] it was -0.101. The z-score is -1.7 (inactive) in assay [7], 0.226 in [8], -0.982 in assay [9] and 0.285 (inactive) in assay [10].
Regarding `C#CCCCON=C1C[C@@H](O)[C@@H](O)[C@@H]2[C@@H]3C(=O)N(C[C@@H]4CCCO4)C(=O)[C@@H]3CC[C@H]12`, the z-score in assay [1] was -0.549; in assay [2], -0.614; in [3] it was -1.28; in assay [4], 0.266; in assay [5], 0.0556; in assay [6], -0.241. Besides, the z-score in [7] was -0.792 (inactive); in assay [8] it was 0.489; in assay [9], -0.149; in assay [10] it was 0.019 (inactive).
